Shown is part of a subset that was picked to be rich in hits.
GRP78 ERSR act: inducers of ER stress response in human glioma cells; Potency, µM, without a hit: at the highest dose activation, actives largely listed as activators; actives 0.02% (n = 420,000); U87-MG GRP78 promoter luciferase reporter, 16 h; further: series mostly up to about 76 µM; % of control where 0% means no effect; nearly all actives have a fitted effect of over 35% in size
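Stably transfected U87-MG glioma cells carrying a GRP78-based luciferase sensor; 16 h compound incubation. Luminescence end-point read 10 min after Bright-Glo addition at room temperature.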
VDR inhibitor: inhibitors of human vitamin D receptor; AID 504847; Potency, µM, inactives show max response, negative = inhibition, usual class: inhibitors; VDR-SRC2-3 peptide fluorescence polarization, 2 h; actives 0.93% (n = 400,000); P11473; further: on the % scale 0 is the no-effect control and ±100 the full control effect
Target sequence (P11473 whole entry, looked up): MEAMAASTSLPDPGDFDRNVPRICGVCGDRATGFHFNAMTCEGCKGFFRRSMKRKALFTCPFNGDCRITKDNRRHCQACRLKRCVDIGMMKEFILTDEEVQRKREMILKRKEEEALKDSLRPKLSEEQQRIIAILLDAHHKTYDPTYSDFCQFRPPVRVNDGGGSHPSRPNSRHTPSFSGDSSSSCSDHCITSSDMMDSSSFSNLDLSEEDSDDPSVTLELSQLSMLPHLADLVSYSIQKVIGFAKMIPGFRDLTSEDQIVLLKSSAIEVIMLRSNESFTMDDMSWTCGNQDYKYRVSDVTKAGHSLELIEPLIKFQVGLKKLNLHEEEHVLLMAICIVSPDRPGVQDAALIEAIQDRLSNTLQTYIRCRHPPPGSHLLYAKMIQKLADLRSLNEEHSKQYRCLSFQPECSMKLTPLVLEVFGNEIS
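Two reagent solutions held at 4 deg C in the dark were dispensed, compounds pinned at 23 nl, and the mixture incubated 2 h at room temperature. Read-out: fluorescence polarization of VDR–SRC2-3 peptide binding.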
ALOX12 inh: blocks human arachidonate 12S-lipoxygenase; Potency, µM (top dose mostly 108 µM), for the others: top-dose activity change, negative = inhibition, actives largely listed as inhibitors; P18054; actives 1.1% (n = 580,000); purified 12hLO, xylenol orange hydroperoxide absorbance; further: on the % scale 0 is the no-effect control and ±100 the full control effect
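Purified human 12hLO (150 nM final) in 25 mM Hepes, 0.01% Triton X-100, pH 7.0 was preincubated 15 min at room temperature with compound. Then 40 uM arachidonic acid was added, 30 min. Hydroperoxide was read by Fe-XO absorbance ratio 573/405 nm.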
Sfp inh: blocks B. subtilis Sfp PPTase activity; Potency, µM, for the others: largest response in the series, negative = inhibition, most hits filed as inhibitors; Biochemical Sfp PPTase activity, qHTS; actives 3.5% (n = 310,000);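 further: the enzyme is Sfp with the accession as filed and its product quenches rhodamine fluorescence; 0% = enzyme reaction without inhibitor and -100% = no enzyme wells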
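Sfp 15 nM + cpd, 15 min RT; start w/ rhodamine-CoA 5 uM, BHQ-2-YbbR 12.5 uM (final); 50 mM Hepes pH 7.6, 10 mM MgCl2, 0.01% NP-40, 0.01% BSA; read 525/598 nm at 0 and 30 min.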
G9a inh: inhibitors of human histone lysine methyltransferase G9a; Q96KQ7; G9a H3K9 monomethylation, AlphaScreen, 2 h; Potency, µM (series often up to 102 µM), for the others: top-dose activity, negative = inhibition, actives largely listed as inhibitors; actives 8.8% (n = 350,000); further: on the % scale 0 is the no-effect control and ±100 the full control effect; nearly all actives have a fitted effect of over 75% in size
Target sequence (Q96KQ7 913-1193 limits assumed): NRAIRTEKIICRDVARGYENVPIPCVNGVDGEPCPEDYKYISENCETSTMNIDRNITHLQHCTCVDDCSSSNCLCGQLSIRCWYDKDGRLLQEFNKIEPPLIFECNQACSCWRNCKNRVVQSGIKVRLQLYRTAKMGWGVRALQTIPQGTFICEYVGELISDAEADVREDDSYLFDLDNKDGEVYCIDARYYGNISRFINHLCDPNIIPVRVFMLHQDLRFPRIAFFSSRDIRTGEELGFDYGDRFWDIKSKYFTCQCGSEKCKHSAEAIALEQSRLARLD
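AlphaScreen read-out: biotin-H3K9 peptide (500 nM) methylation by 20 nM enzyme with 20 uM SAM, 2 h at room temperature after 15 min compound preincubation; anti-monomethyl H3K9 antibody plus donor/acceptor beads, 10 min dark.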
The depositor's hits bear a star; ? = inconclusive; nt = no result shown; ! = not confirmed by another sample; [ ] = dose if it differs, or a comment. The call rests on the fitted dose curve; in most records, active means well fitted curve in the direction sought with a large enough effect; inconclusive means small, poorly fitted or top-dose-only effect, or another doubt; inactive means no such curve, though single readings can be large; an effect the other way counts as inactive or inconclusive. Potency means the concentration at half of the fitted maximal effect.

SMILES	GRP78 ERSR act	VDR inhibitor	ALOX12 inh	Sfp inh	G9a inh
COc1ccc(/C=N/NC(=O)c2ccc(Cn3cc([N+](=O)[O-])cn3)o2)cc1O	-2%	5%	-13%	-5%	-20%[12.7 µM]
O=C(c1cc2cc([N+](=O)[O-])ccc2oc1=O)n1cccn1	-1%	-1%	?	20%	45µM*
COc1ccc(/C=C2\SC(=S)N(NC(=O)c3ccncc3)C2=O)cc1OC	nt	nt	nt	-9%	nt
Nc1nc2cc(S(=O)(=O)N3CCOCC3)ccc2o1	-2%	40µM*	?	nt	nt
COCCN1CCn2c(nc3cc(NC(=O)c4cccs4)ccc32)C1	1%	-32%	-4%	-9%	20µM*
O=S(c1ccccc1)C(c1ccccc1)c1ccccc1 (configuration not stated)	-1%	-21%	32µM*	nt	nt
CCOc1cc(/C=N/NC(=O)c2cc(C3CC3)[nH]n2)ccc1O	-6%	-4%	-8%	14%	45µM*
CCCCCn1c(NCCCOC)nc2c1c(=O)[nH]c(=O)n2C	nt	nt	26%	nt	nt
Cc1cccc(OC(C)c2nc(-c3cccc(Br)c3)no2)c1 (configuration not stated)	nt	nt	-2%	nt	nt
CC(C)OC(=O)C(C#N)c1nc2ccccc2nc1N1CCCC1 (configuration not stated)	5%	-3%	nt	8%	11µM*
Cc1ccc(NC(=S)NCCc2c[nH]c3ccccc23)cc1	3%	-2%	?	6%	39%[0.501 µM]
O=C(CCCc1nc2ccccc2o1)NCc1ccccc1Cl	nt	nt	24%	nt	nt
O=C(O)/C(=C\c1ccco1)NC(=O)c1ccccc1	-3%	-8%	3%	-27%	-23%[59 µM]
CNC(=S)N/N=C/c1ccc(-c2cccc(C(=O)O)c2)o1	-10%	1%	?	?	3%[12.7 µM]
O=C(COc1ccc(Br)cc1)N1CCc2ccccc21	6%	12%	118%	1%	71µM*
CC(C)OCCSc1nnc(-c2nn(Cc3ccccc3)c(=O)c3ccccc23)o1	nt	nt	6%	nt	nt
CCc1cc2c(nc1CC)CCN(CC/C(C)=N/O[C@@H](C)c1cc(-c3c(C)cc(C)cc3C)no1)C2	-4%	nt	nt	?	35µM*
C#CC[N+](CC#Cc1ccccc1)(CCC)CCC	nt	nt	-27%	nt	nt
Cc1nc(-c2ccc(S(=O)(=O)Nc3ccc(F)cc3C)cc2)co1	nt	nt	-16%	nt	nt
COc1ccc2c(c1)C(=O)[C@H](O)[C@@H](c1ccc(OC)c(Br)c1)O2	4%	-7%	?	-2%	2%
CN1CCN(C(=O)c2cc(-c3ccccn3)nc3ccccc23)CC1	nt	nt	26%	nt	nt
CCOC(=O)c1ccc(S(=O)(=O)Nc2cc(C(C)(C)C)no2)cc1	-2%	-17%	0%	79µM*	?
CCc1ccc(NC(=O)Nc2cn(C)c(=O)c3ccccc23)cc1	0%	-12%	-14%	nt	10µM*
CCc1ccc(C(=O)CC2(O)C(=O)N(Cc3ccc(C)cc3)c3ccccc32)cc1 (configuration not stated)	1%	?	?	nt	5.6µM*
Cc1ccc(C(=O)CSc2ncnc3ccccc23)o1	-3%	-7%	-19%	?	25µM*
SMILES	GRP78 ERSR act	VDR inhibitor	ALOX12 inh	Sfp inh	G9a inh
CCn1cnc2c1c(=O)n(CC(=O)Nc1c(C)cc(C)cc1C)c(=O)n2Cc1ccccc1	nt	nt	-14%	nt	nt
CCCCCCC(=O)N(O)C1CC(=O)N(c2ccc(F)cc2)C1=O (configuration not stated)	-6%	40µM*	?	20µM*	nt
Cc1ccc(C(C)(C)C)cc1S(=O)(=O)N1CCC(C(=O)N2CCN(c3ccc(O)cc3)CC2)CC1	-1%	5%	?	nt	0.79µM*
Cc1cccc(CNC(=O)c2ccccc2NC(=O)c2cccs2)c1	nt	nt	19%	nt	nt
COc1ccc(CC(=O)Nc2ccc(S(=O)(=O)NCC3CCCO3)cc2)cc1 (configuration not stated)	-6%	13%	?	?	10µM*
Cc1ccc(C)c(-c2nn(CC(=O)N3CCCCC3)c(=O)c3ccccc23)c1	nt	nt	-3%	nt	nt
O=S(=O)(NCCN1CCOCC1)c1ccc(F)c(Cl)c1	1%	?	20µM*	-7%	6%
COc1ccccc1CNC(=O)c1ccc(-c2ccccc2Cl)o1	1%	-10%	?	?	28µM*
C=CCC1CCCC(=O)N2CC[C@H](O)C12 (some centres not stated)	-5%	-6%	-22%	22%	79µM*!
CCOC(=O)c1c(NC(=O)c2noc(C)c2[N+](=O)[O-])sc(C(C)=O)c1C	-2%	-13%	-28%	-21%	40µM*
Cc1ccc(-n2nc(C)c(/C=N/n3c(C)n[nH]c3=S)c2Cl)cc1	-6%	2%	-13%	6%	3.2µM*
O=C(NCC(F)(F)F)c1cc(-c2ccc3c(c2)OCCO3)nc2ccccc12	nt	nt	-46%	nt	nt
Cc1cccc(CN2CCN(CC(=O)O)C2=O)c1	-3%	4%	22%	89µM*	?
Cc1ccc(-c2cc(C(=O)NN=C3CCCC3)c3ccccc3n2)s1	nt	nt	1%	nt	nt
CCN1CCN(c2ccc3cc(S(=O)(=O)N4CCOCC4)ccc3n2)CC1	nt	nt	1.8µM*	nt	nt
CCOC(=O)c1c(C)[nH]c(N=Nc2cccc(OC)c2)c1C	-4%	-6%	-9%	?	32µM*
COc1ccc(Nc2nc(-c3sc(C)nc3C)cs2)c(OC)c1	-6%	-14%	?	?	45µM*
CC(NC(=O)CN1CSCC1=O)c1ccccc1Cl (configuration not stated)	nt	nt	-9%	nt	nt
Cc1cc2nc(-c3cccc(NC(=O)c4ccccc4[N+](=O)[O-])c3)oc2cc1C	nt	nt	-1%	nt	nt
C/C(=N\Nc1ccc(S(=O)(=O)Nc2ccc(Cl)cc2)cc1[N+](=O)[O-])c1ccc(N2CCOCC2)cc1	-4%	-8%	-11%	11%	8.9µM*
N#CC1=C(N)SC(N)=C(C#N)C1c1ccnc2ccccc12	-2%	-18%	4.5µM*	16µM*	2.5µM*
O=C(CCOc1ccccc1)OCC(=O)c1cc2ccccc2o1	-4%	5%	-2%	-5%	?
CCC(=O)NC(c1ccco1)c1cc(Br)c2cccnc2c1O (configuration not stated)	-3%	nt	?	nt	4%[12.7 µM]
CCC(C)c1ccc(NC(=S)Nc2ccc(OC)cc2C)cc1 (configuration not stated)	-2%	-17%	?	-8%	4.5µM*
O=C(OCc1ccc(Br)cc1)c1cccnc1	-3%	-10%	18%	7%	nt
CN1C/C(=C/c2ccccc2[N+](=O)[O-])C(=O)/C(=C\c2ccccc2[N+](=O)[O-])C1	-12%	71µM*	?	nt	nt
COC(=O)c1cc(N=Cc2c(O)c3ccccc3oc2=O)cc(C(=O)OC)c1	-1%	-8%	nt	17%	nt

Source: PubChem
